Several values for one entry are separate records, joined by “and”; a condition that tells them apart may be missing. Equal values may be shown once. Hit rate of the full screen: of about 5,500 compounds, about 2,000 (36%) were called active. About 18% were inconclusive and are not listed. Rule as the data show it: active = normalized growth mostly below about 0.91 (no sharp cut-off); inconclusive = no clear call, values can overlap the other calls; inactive = mostly above about 0.92. The list shows a part of the results.
Test: chemical genetic growth profiling, strain panel (AID 1159580);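 also: tested at 20 µM; growth read once vehicle control cultures reached saturation at 30 °C; 1 = growth at the plate median or of vehicle wells; lower values mean less growth of the strain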
Details: S. cerevisiae deletion strains, growth OD

Measured: normalized growth

C[C@@H]1CC2C3C[C@H](F)C4=CC(=O)C=C[C@]4(C)[C@@]3(F)[C@@H](O)C[C@]2(C)[C@@]1(O)C(=O)COC(=O)C(C)(C)C (some centres not stated)
inactive: locus YAL021C, strain ccr4, active compounds read low 0.995 | locus YAL026C, strain drs2, active compounds read low 1 | locus YAL030W, strain snc1, active compounds read low 0.98 | locus YBL061C, strain skt5, active compounds read low 0.994 | locus YBR009C, strain hhf1, active compounds read low 0.972 | locus YBR021W, strain FUR4, active compounds read low 1.01 | locus YBR023C, strain chs3, active compounds read low 0.983 | locus YBR171W, strain sec66, active compounds read low 0.998 | locus YBR229C, strain ROT2, active compounds read low 1 | locus YBR231C, strain swc5, active compounds read low 0.98 | locus YBR279W, strain paf1, active compounds read low 0.986 | locus YCL011C, strain gbp2, active compounds read low 1.01 | locus YCL016C, strain dcc1, active compounds read low 0.995 | locus YCL029C, strain bik1, active compounds read low 0.992 | locus YCL069W, strain vba3, active compounds read low 1 | locus YCR088W, strain abp1, active compounds read low 1.01 | locus YDL005C, strain med2, active compounds read low 1 | locus YDL035C, strain GPR1, active compounds read low 0.982 | locus YDL040C, strain nat1, active compounds read low 0.985 | locus YDL074C, strain BRE1, active compounds read low 1 | locus YDL101C, strain DUN1, active compounds read low 1.01 | locus YDL134C, strain PPH21, active compounds read low 0.98 | locus YDL185W, strain tfp1, active compounds read low 1 | locus YDL192W, strain arf1, active compounds read low 1.01 | locus YDR001C, strain nth1, active compounds read low 0.998 | locus YDR069C, strain doa4, active compounds read low 0.991 | locus YDR101C, strain arx1, active compounds read low 0.97 | locus YDR137W, strain rgp1, active compounds read low 1 | locus YDR150W, strain NUM1, active compounds read low 0.999 | locus YDR159W, strain sac3, active compounds read low 0.991 | locus YDR162C, strain NBP2, active compounds read low 0.987 | locus YDR195W, strain ref2 0.911 | locus YDR297W, strain sur2, active compounds read low 0.993 | locus YDR318W, strain mcm21, active compounds read low 1.01 | locus YDR334W, strain swr1, active compounds read low 1 | locus YDR335W, strain msn5, active compounds read low 0.995 | locus YDR388W, active compounds read low 1.01 | locus YDR392W, strain spt3, active compounds read low 1 | locus YDR502C, strain sam2, active compounds read low 1 | locus YEL003W, strain gim4, active compounds read low 1 | locus YEL037C, strain rad23, active compounds read low 0.994 | locus YEL061C, strain CIN8 (second series), active compounds read low 1.01 | locus YEL061C, strain CIN8, active compounds read low 1 | locus YER015W, strain faa2, active compounds read low 0.996 | locus YER016W, strain bim1, active compounds read low 0.99 | locus YER110C, active compounds read low 1.02 | locus YER111C, strain swi4, active compounds read low 0.999 | locus YER155C, strain BEM2 (second series), active compounds read low 0.991 | locus YER155C, strain BEM2, active compounds read low 1.01 | locus YER167W, strain BCK2, active compounds read low 0.997 | locus YFR010W, strain ubp6, active compounds read low 0.997 | locus YGL078C, strain dbp3, active compounds read low 1.01 | locus YGL086W, strain mad1, active compounds read low 0.983 | locus YGL167C, strain pmr1, active compounds read low 0.989 | locus YGL173C, strain kem1, active compounds read low 0.994 | locus YGL227W, strain vid30, active compounds read low 1.01 | locus YGL240W, strain doc1, active compounds read low 0.971 | locus YGL248W, strain PDE1, active compounds read low 1.01 | locus YGL253W, strain hxk2, active compounds read low 1.01 | locus YGR135W, strain pre9, active compounds read low 1.05 | locus YGR252W, strain gcn5, active compounds read low 1.06 | locus YHR013C, strain ard1, active compounds read low 0.965 | locus YHR027C, strain rpn1, active compounds read low 0.998 | locus YHR030C, strain SLT2, active compounds read low 1 and 0.992 | locus YHR079C, strain IRE1 (second series), active compounds read low 1 | locus YHR079C, strain IRE1, active compounds read low 0.972 | locus YHR094C, strain hxt1, active compounds read low 1.01 | locus YHR129C, strain ARP1, active compounds read low 1.01 | locus YHR142W, strain chs7, active compounds read low 1.01 | locus YHR200W, strain rpn10, active compounds read low 1 | locus YIL066C, strain RNR3, active compounds read low 0.997 | locus YIL073C, strain SPO22, active compounds read low 0.995 | locus YIL125W, strain kgd1, active compounds read low 1 | locus YIR030C, strain dcg1, active compounds read low 1 | locus YJL092W, strain hpr5, active compounds read low 1 | locus YJL095W, strain BCK1 (second series), active compounds read low 0.989 | locus YJL095W, strain BCK1, active compounds read low 1.03 and 0.963 | locus YJL115W, strain asf1, active compounds read low 0.993 | locus YJL129C, strain trk1, active compounds read low 1 | locus YJL134W, strain LCB3, active compounds read low 1 | locus YJL154C, strain vps35, active compounds read low 0.997 | locus YJL164C, strain tpk1, active compounds read low 0.989 | locus YJL166W, strain qcr8, active compounds read low 0.966 | locus YJL168C, strain set2, active compounds read low 1.01 | locus YJL187C, strain SWE1 (second series), active compounds read low 1 | locus YJR043C, strain POL32, active compounds read low 0.983 | locus YJR066W, strain TOR1, active compounds read low 0.944
